# Laboratory results taken from PubChem BioAssay (NCATS).
# Records with an inconclusive call do not appear. Where a call stands in place of a potency, no number is given. Calls of active or inactive are those of the source. The call rests on the fitted dose curve.
# Tests used:
# [1] = Primary qHTS for inhibitors of SARS-S pseudo-typed particle cell entry (AID 1479145); details: outcome: dose series up to 57.1 µM unless noted; further: nearly all actives have a fitted effect of over 45% in size
# [2] = Primary qHTS for Huh7 cytotoxicity: counterscreen for inhibitors of MERS-S pseudotyped particle cell entry (AID 1479147); details: outcome: dose series up to 57.1 µM unless noted
# [3] = Primary qHTS for inhibitors of MERS-S pseudo-typed particle cell entry (AID 1479149); details: outcome: dose series up to 57.1 µM unless noted; further: nearly all actives have a fitted effect of over 60% in size
# [4] = Primary qHTS for Vero E6 cytotoxicity: counterscreen for inhibitors of SARS-S pseudo-typed particle cell entry (AID 1479150); details: outcome: dose series up to 57.1 µM unless noted
# [5] = Cytotoxicity counterscreen for inhibitors of SARS-CoV-2 cell entry (AID 1645845); details: outcome: dose series up to 57.1 µM unless noted; further: nearly all actives have a fitted effect of over 50% in size
# Procedure, shortened: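 Counterscreen run in the same HEK293-ACE2 line as the pseudotyped-particle entry assay, without particles. Viability after 48 h at 37 C was read as ATP luminescence, scaled between cell-containing and cell-free wells.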
# [6] = Primary qHTS to identify inhibitors of SARS-CoV-2 cell entry (AID 1645846); details: SARS-CoV-2 pseudovirus cell entry assay, luminescence; activity change, negative = inhibition: at 57.1 µM (top of the series) unless noted; further: nearly all actives have a fitted effect of over 45% in size; further: potency means the concentration at half of the fitted maximal effect
# Procedure, shortened: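 Data are normalized to wells receiving SARS-CoV-2-S pseudoparticles and those given bald particles. Entry signal was luciferase luminescence in stable hACE2 Expi293F cells, 48 hr post-infection, after 1 hr compound pretreatment.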
smiles,measurement,setting,value
CCC(=O)OCC(=O)[C@]1(OC(=O)CC)[C@H](C)C[C@H]2[C@H]3[C@H]([C@@H](O)C[C@@]21C)[C@@]1(C)C=CC(=O)C=C1C[C@H]3Cl,Potency,[1],inactive
same,Potency,[2],inactive
same,Potency,[3],inactive
same,Potency,[4],inactive
same,Potency,[5],inactive
same,"activity change, negative = inhibition",[6],-6.25%
CO/N=C(\C(=O)N[C@@H]1C(=O)N2C(C(=O)O)=C(Cn3ccc(=N)n3CCO)CS[C@H]12)c1csc(N)n1,Potency,[1],inactive
same,Potency,[2],inactive
same,Potency,[3],inactive
same,Potency,[4],inactive
same,Potency,[5],inactive
same,"activity change, negative = inhibition",[6],-19.1%
Cn1c(=O)cc(N2CCCC(N)C2)n(Cc2ccccc2C#N)c1=O (stereo unspecified),Potency,[1],inactive
same,Potency,[2],inactive
same,Potency,[3],inactive
same,Potency,[4],inactive
same,Potency,[5],inactive
same,"activity change, negative = inhibition",[6],-28.9%
CSCC[C@H](N)C(=O)O,Potency,[1],inactive
same,Potency,[2],inactive
same,Potency,[3],inactive
same,Potency,[4],inactive
same,Potency,[5],inactive
same,Potency,[6],inactive
CC(C)(C)NCC(O)CSc1nc(-c2ccc(C(N)=O)s2)cs1 (stereo unspecified),Potency,[1],inactive
same,Potency,[2],inactive
same,Potency,[3],inactive
same,Potency,[4],inactive
same,Potency,[5],inactive
same,"activity change, negative = inhibition",[6],-22.9%
CC(=O)OCC(=O)[C@@]1(O)[C@H](C)C[C@H]2[C@@H]3C[C@H](F)C4=CC(=O)C=C[C@]4(C)[C@@]3(F)[C@@H](O)C[C@@]21C,Potency,[1],inactive
same,Potency,[2],inactive
same,Potency,[3],inactive
same,Potency,[4],inactive
same,Potency,[5],inactive
same,Potency,[6],inactive
C=C1/C(=C/C=C2\CCC[C@]3(C)[C@@H]([C@H](C)/C=C/C=C/C(O)(CC)CC)CC[C@@H]23)C[C@@H](O)C[C@@H]1O,Potency,[1],inactive
same,Potency,[2],inactive
same,Potency,[3],inactive
same,Potency,[4],inactive
same,Potency,[5],inactive
same,"activity change, negative = inhibition",[6],-5.54%
CC[C@H]1OC(=O)[C@H](C)[C@@H](O[C@H]2C[C@@](C)(OC)[C@@H](O)[C@H](C)O2)[C@H](C)[C@@H](O[C@@H]2O[C@H](C)C[C@H](N(C)C)[C@H]2O)C(C)(O)C[C@@H](C)/C(=N\OCOCCOC)[C@H](C)[C@@H](O)[C@]1(C)O (stereo partly specified),Potency,[1],inactive
same,Potency,[2],inactive
same,Potency,[3],inactive
same,Potency,[4],inactive
same,Potency,[5],inactive
same,Potency,[6],inactive
Cc1onc(-c2c(F)cccc2Cl)c1C(=O)N[C@@H]1C(=O)N2[C@@H]1SC(C)(C)[C@H]2C(=O)O,Potency,[1],inactive
same,Potency,[2],inactive
same,Potency,[3],inactive
same,Potency,[4],inactive
same,Potency,[5],inactive
same,"activity change, negative = inhibition",[6],-29.1%
CCC(=O)O[C@]1(C(=O)COC(C)=O)CC[C@H]2[C@@H]3CCC4=CC(=O)CC[C@]4(C)[C@H]3[C@@H](O)C[C@@]21C,Potency,[1],inactive
same,Potency,[2],inactive
same,Potency,[3],inactive
same,Potency,[4],inactive
same,Potency,[5],inactive
same,"activity change, negative = inhibition",[6],-0.634%
CCN(CC)CCOC(=O)c1cccnc1,Potency,[1],inactive
same,Potency,[2],inactive
same,Potency,[3],inactive
same,Potency,[4],inactive
same,Potency,[5],inactive
same,"activity change, negative = inhibition",[6],-32.2%
CC(C=CC1=C(C)CCCC1(C)C)=CC=CC(C)=CC(=O)Oc1c(C)c(C)c2c(c1C)CC[C@@](C)(CCC[C@H](C)CCC[C@H](C)CCCC(C)C)O2,"activity change, negative = inhibition",[1],-3.62% [at 5.34 µM] (inactive)
same,"activity change, negative = cytotoxicity",[2],-9.73% [at 5.34 µM] (inactive)
same,outcome,[3],inactive [at 5.34 µM]
same,"activity change, negative = cytotoxicity",[4],-3.15% [at 5.34 µM] (inactive)
same,"activity change, negative = cytotoxicity",[5],-2.74% [at 5.25 µM] (inactive)
same,outcome,[6],inactive [at 5.25 µM]
COc1ccc(CC(C)(C)NC[C@H](O)c2cc(O)cc3c2OCC(=O)N3)cc1,Potency,[1],inactive
same,Potency,[2],inactive
same,Potency,[3],inactive
same,Potency,[4],inactive
same,Potency,[5],inactive
same,"activity change, negative = inhibition",[6],2.79%
OC[C@@H](O)C(O)[C@H](O)CO,Potency,[1],inactive
same,Potency,[2],inactive
same,Potency,[3],inactive
same,Potency,[4],inactive
same,Potency,[5],inactive
same,"activity change, negative = inhibition",[6],2.94%
CCOC(=O)CCC(=O)O[C@H]1[C@H](O[C@@H]2[C@@H](C)[C@H](O[C@H]3C[C@@](C)(OC)[C@@H](O)[C@H](C)O3)[C@@H](C)C(=O)O[C@H](CC)[C@@](C)(O)[C@H](O)[C@@H](C)C(=O)[C@H](C)CC2(C)O)O[C@H](C)C[C@@H]1N(C)C (stereo partly specified),Potency,[1],inactive
same,Potency,[2],inactive
same,Potency,[3],inactive
same,Potency,[4],inactive
same,Potency,[5],inactive
same,"activity change, negative = inhibition",[6],-2.45%
CCC(=O)O[C@]1(C(=O)COC(C)=O)CC[C@H]2[C@@H]3C[C@H](C)C4=CC(=O)C=C[C@]4(C)[C@H]3[C@@H](O)C[C@@]21C,Potency,[1],inactive
same,Potency,[2],inactive
same,Potency,[3],inactive
same,Potency,[4],inactive
same,Potency,[5],inactive
same,"activity change, negative = inhibition",[6],-17.7%
CCCCCCCCCCCCCCCC(=O)OCC(=O)[C@@]1(O)[C@H](C)C[C@H]2[C@@H]3CCC4=CC(=O)C=C[C@]4(C)[C@@]3(F)[C@@H](O)C[C@@]21C,Potency,[1],inactive
same,Potency,[2],inactive
same,Potency,[3],inactive
same,Potency,[4],inactive
same,Potency,[5],inactive
same,"activity change, negative = inhibition",[6],3.26%
CC(=O)NC(C=O)C(O)C(O)[C@H](O)CO (stereo partly specified),Potency,[1],inactive
same,Potency,[2],inactive
same,Potency,[3],inactive
same,Potency,[4],inactive
same,Potency,[5],inactive
same,"activity change, negative = inhibition",[6],-0.156%
CNCC(O)c1ccc(OC(=O)C(C)(C)C)c(OC(=O)C(C)(C)C)c1 (stereo unspecified),Potency,[1],inactive
same,Potency,[2],inactive
same,Potency,[3],inactive
same,Potency,[4],inactive
same,Potency,[5],inactive
same,"activity change, negative = inhibition",[6],-25.4%
CN[C@H]1C[C@@H](N)[C@H](O)[C@@H](O[C@@H]2O[C@H](CO)[C@H](O)[C@@H]3OC4(O[C@H]23)O[C@H]([C@@H](N)CO)[C@H](O)[C@H](O)[C@H]4O)[C@@H]1O (stereo partly specified),Potency,[1],inactive
same,Potency,[2],inactive
same,Potency,[3],inactive
same,Potency,[4],inactive
same,Potency,[5],inactive
same,Potency,[6],17.8 µM (active)
CCCCCCCCCCCCCCCCCCCCCCCCCCCCO,"activity change, negative = inhibition",[1],-10.7% [at 0.573 µM] (inactive)
same,outcome,[2],inactive [at 0.573 µM]
same,outcome,[3],inactive [at 0.573 µM]
same,"activity change, negative = cytotoxicity",[4],3.84% [at 0.573 µM] (inactive)
same,outcome,[5],inactive [at 0.702 µM]
same,outcome,[6],inactive [at 0.702 µM]
